MgrA DNA FP: S. aureus MgrA-DNA binding modulation; 84,000 tested, 0.13% active; fluorescence polarization; inhibition, % (no concentration beside the values); in the data active = inhibition above about 30%, passing the limit was not always enough;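 also: 0% = protein plus DNA without compound and 100% = DNA alone without protein; higher means less MgrA bound to DNA so lower polarization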
Starred values were filed as active, the others as inactive. This is one part of a sample in which hits are shown more often than they occur.

SMILES	MgrA DNA FP
CC(C)c1ccc(NC2=NC(C)(C)CS2)cc1	3
Cc1ccc(/C=C/[N+](=O)[O-])cc1	-5
O=C1NC(=S)N(c2ccccc2)C(=O)/C1=C/C=C/c1ccco1	80*
CN1C(=O)/C(=C/c2ccc(I)o2)C(=O)NC1=S	98*
CCN1C(=O)C(=Cc2cccn2C)C(=O)N(CC)C1=S	31
Cc1ccc(C2C(C=C3C(=O)NC(=O)NC3=O)=C(c3cccs3)Oc3ccccc32)cc1 (stereo unspecified)	40
CN1C2CCC1CC(NC1CCCCC1)C2 (stereo unspecified)	-1
C1CCN(CC2COC3(CCCCC3)O2)CC1 (stereo unspecified)	-1
O=C1NC(=O)N(c2ccccc2)C(=O)/C1=C/c1ccco1	17
CN1C(=O)NC(=O)/C(=C/c2ccco2)C1=O	12
